Sampled rows, rich in hits. Any-hit rate of the full collection: about 1.6%.
KCNQ2 inh: blocks the rat KCNQ2 potassium channel; O88943; CHO-K1 KCNQ2, FluxOR thallium flux, 20 min; active compounds read low; B-score at 10 µM; 1.1% of 310,000 active;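 active means fluorescence ratio B-score at most minus 3 library SDs, with starting brightness B-score within 2 library SDs, cut at about -5.5 in these data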
KCNQ2 pot: KCNQ2 (rat) channel potentiation; O88943; CHO-K1 KCNQ2, FluxOR thallium flux fluorescence; active compounds read high; B-score at 10 µM; 0.54% of 310,000 active; AID 2239;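 active means fluorescence ratio B-score at least 3 SD of library B-scores, with initial fluorescence B-score within 3 of them, cut at about 5.3 in these data; same plate scores as AID 2156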;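 further: B-score of peak minus minimum over baseline fluorescence ratio after K+ and Tl+ stimulus; positive B-score means potentiation of KCNQ2 with more thallium influx and brighter signal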
Kir21 conf inh: confirmation of mouse Kir2.1 potassium channel inhibitors | shares compounds with KCNQ2 pot | Tl flux remaining, % of negative control (active compounds read low), % at 10 µM | Kir2.1-expressing cells, FluxOR thallium flux fluorescence; active compounds read low | 41% of 2,300 active;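 active means Primary-screen hit whose thallium flux fell at least 3 control SD below untreated wells in both duplicates, with normal baseline fluorescence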
HEK293 ctr: alters thallium flux in parental HEK293 cells, Kir2.1 counter-screen | shares compounds with KCNQ2 pot | FluxOR thallium flux fluorescence; 0% = unstimulated blank wells | FluxOR signal as % of negative control (100 = no effect), % at 10 µM | 19% of 2,300 active | AID 2105;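 active means dye signal at least 3 control SD above or below untreated wells in both duplicates, raw fluorescence within 3, either direction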;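 further: percent is based on the flux ratio of peak minus minimum fluorescence over baseline F0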
CHO-K1 Tl ctr: counter-screen for KCNQ2 potentiators: effect in parental CHO-K1 cells; shares compounds with KCNQ2 pot; FluxOR thallium flux fluorescence; zero = vehicle mean+3SD, 100% = vehicle-minus-blank window; AID 2282; activity increase over 3SD of controls, % at 10 µM; 43% of 1,200 active;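 active means signal rise of at least 3 SD above the untreated control mean, in both duplicate wells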;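 further: counter screen of KCNQ2 potentiator hits so any rise reflects channel-independent effects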
KCNQ1 pot spec: selectivity of KCNQ2 potentiators: effect on human KCNQ1; shares compounds with KCNQ2 pot; CHO KCNQ1 stable, FluxOR thallium flux fluorescence; beyond 3SD, as % of vehicle-control signal; AID 2283; activation over 3SD threshold, % at 10 µM; 28% of 1,200 active;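 active means fluorescence ratio rise of at least 3 SD of vehicle wells above their mean, in both replicate wells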
Target sequence (P51787 whole entry, looked up): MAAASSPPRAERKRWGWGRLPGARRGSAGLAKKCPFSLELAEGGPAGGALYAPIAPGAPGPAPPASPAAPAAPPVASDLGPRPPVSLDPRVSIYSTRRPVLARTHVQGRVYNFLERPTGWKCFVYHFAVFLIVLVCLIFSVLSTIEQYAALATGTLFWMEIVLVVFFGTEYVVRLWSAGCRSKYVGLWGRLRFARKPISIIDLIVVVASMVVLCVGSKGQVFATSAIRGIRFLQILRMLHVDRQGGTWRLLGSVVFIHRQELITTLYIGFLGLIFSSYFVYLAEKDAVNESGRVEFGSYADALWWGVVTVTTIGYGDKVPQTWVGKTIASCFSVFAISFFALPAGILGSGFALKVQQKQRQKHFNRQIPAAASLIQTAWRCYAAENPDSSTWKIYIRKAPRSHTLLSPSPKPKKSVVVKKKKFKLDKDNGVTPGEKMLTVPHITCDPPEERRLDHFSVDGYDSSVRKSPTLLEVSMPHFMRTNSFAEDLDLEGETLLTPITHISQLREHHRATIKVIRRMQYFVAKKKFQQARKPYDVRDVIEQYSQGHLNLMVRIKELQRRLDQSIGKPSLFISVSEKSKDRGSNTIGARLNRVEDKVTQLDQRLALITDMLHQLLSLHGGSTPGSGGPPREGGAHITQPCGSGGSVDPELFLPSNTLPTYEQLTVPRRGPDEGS
KCNQ2 pot conf: rat KCNQ2 channel potentiator confirmation; potentiation, less the hit threshold, % at 10 µM; 68% of 1,200 active; shares compounds with KCNQ2 pot; CHO-KCNQ2 cells, FluxOR thallium flux fluorescence; AID 2287;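 active means fluorescence ratio rising 3 SD or more over the vehicle control mean in both replicates, plus primary screen hit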;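 further: peak minus minimum thallium fluorescence divided by baseline after K/Tl stimulus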
Kir2-1 sel: selectivity of KCNQ2 potentiators: effect on mouse Kir2.1. shares compounds with KCNQ2 pot. HEK293 Kir2.1, FluxOR thallium flux fluorescence. activity over 3SD threshold, % at 10 µM. 2% of 1,200 active. AID 2345;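 active means fluorescence ratio rise of at least 3 SD above the vehicle-control mean, seen in both replicates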
KCNQ2 W236L pot: rat KCNQ2 W236L mutant potentiation by KCNQ2 potentiators | shares compounds with KCNQ2 pot | CHO KCNQ2-W236L, automated patch clamp current | current increase over 3SD of negative controls (%), active compounds read high, % at 25 µM | 10% of 940 active;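 active means current increase at least 3 SD of the untreated controls above them in both duplicate recordings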
Hits are given with their value.

For O=[N+]([O-])c1cccc(-c2csc(Nc3ccccc3)n2)c1 the results were KCNQ2 inh inactive, KCNQ2 pot inactive, Kir21 conf inh inactive and HEK293 ctr inactive.
Screening Cc1ccc(-n2c(N)c(C(=O)Nc3ccccc3F)sc2=S)cc1C returned KCNQ2 inh inactive and KCNQ2 pot inactive.
Screening COc1ccc(C[C@H]2CN3C(=NC[C@@H]3C(C)C)N2CCNC(=O)c2ccc(C)c(Br)c2)cc1 returned KCNQ2 inh inactive, Kir21 conf inh 49.0% and HEK293 ctr inactive.
Screening CCCn1c(=O)c(C(=O)NNC(=O)c2ccccc2Cl)c(O)c2ccccc21 returned KCNQ2 inh inactive.
Screening COc1ccc(C)cc1NC(=S)NNC(=O)c1c(Br)cnn1C returned KCNQ2 inh inactive.
`O=C(COC(=O)C1CCN(c2ccc(C(F)(F)F)cn2)CC1)Nc1ccc(Cl)cc1` gave KCNQ2 inh inactive and KCNQ2 pot inactive.
Screening CCC1(c2ccc(F)cc2)NC(=O)N(CC(=O)Nc2cccnc2Cl)C1=O (configuration not stated) returned KCNQ2 inh inactive.
For COc1ccc(C)cc1Nc1n[n+](-c2ccccc2)c(-c2cc(OC)c(OC)cc2Br)s1 the results were KCNQ2 inh -6.4, KCNQ2 pot inactive, Kir21 conf inh 53% and HEK293 ctr inactive.
COC(=O)c1c(NC(=O)CCNCc2ccco2)sc2c1CCC2 was read as KCNQ2 inh inactive, KCNQ2 pot inactive, Kir21 conf inh 18% and HEK293 ctr inactive.
`O=C1C2ON(c3ccccc3)C(c3cccnc3)C2C(=O)N1Cc1ccccc1` (configuration not stated) gave KCNQ2 inh inactive.
`COc1ccc([N+](=O)[O-])cc1/C=N/NC(=O)CNC(=O)c1cccc(F)c1` gave KCNQ2 inh inactive.
For CCOc1c(C)cnc2c1c(=O)n(Cc1cccc(Cl)c1)c(=O)n2C the results were KCNQ2 inh inactive.
For CN(CC(=O)Nc1ccccc1C(F)(F)F)C(=O)c1ccc(N2C(=O)CCC2=O)cc1 the results were KCNQ2 inh inactive and KCNQ2 pot inactive.
`CN(CC(=O)Nc1ccc(F)cc1)C(=O)COC(=O)C1CCN(c2ccc(C(F)(F)F)cn2)CC1` gave KCNQ2 inh inactive, KCNQ2 pot 13.1, Kir21 conf inh inactive, HEK293 ctr inactive, CHO-K1 Tl ctr 79.3, KCNQ1 pot spec inactive, KCNQ2 pot conf 17.6, Kir2-1 sel inactive and KCNQ2 W236L pot inactive.
Screening Oc1c(Br)cc(Br)cc1CNc1cccc2cccnc12 returned KCNQ2 inh inactive, KCNQ2 pot 8.8, Kir21 conf inh inactive, HEK293 ctr inactive, CHO-K1 Tl ctr 2.2, KCNQ1 pot spec inactive, KCNQ2 pot conf inactive and Kir2-1 sel inactive.
`COc1ccc(Nc2ccnc3ccccc23)cc1` gave KCNQ2 inh inactive, KCNQ2 pot inactive, Kir21 conf inh 14.5% and HEK293 ctr inactive.
COc1ccc(C(CNC(=O)CCNC(=O)c2ccc(Br)cc2)N2CCOCC2)cc1 (configuration not stated) was read as KCNQ2 inh inactive and KCNQ2 pot inactive.
Screening COC(=O)C(NNc1ccccc1C)(NC(=O)c1ccc(F)cc1)C(F)(F)F (configuration not stated) returned KCNQ2 inh inactive.
Screening O=C(C1CC(=O)N(c2ccccc2)C1)N1CCN(c2ccc(F)cc2)CC1 (configuration not stated) returned KCNQ2 inh inactive.
Screening Clc1cccc(CN2CCc3c([nH]c4ccccc34)C2)c1 returned KCNQ2 inh inactive.
For CC(=O)N(CCC(Cc1ccccc1)c1ccco1)Cc1ccco1 (configuration not stated) the results were KCNQ2 inh -6.04, KCNQ2 pot inactive, Kir21 conf inh 37.5% and HEK293 ctr inactive.
Screening COCCCNC(=O)CCN1N=C(c2ccccc2)CCC1=O returned KCNQ2 inh inactive and KCNQ2 pot inactive.
O=C(CSC1=NS(=O)(=O)c2ccccc2N1)Nc1cccc(F)c1 was read as KCNQ2 inh inactive and KCNQ2 pot inactive.
Screening CCN(c1cccc(C)c1)S(=O)(=O)c1ccc2c(c1)NC(=O)CS2 returned KCNQ2 inh inactive, Kir21 conf inh 61.5% and HEK293 ctr inactive.
For Nc1cccc(Oc2ccc3c(c2)C(=O)NC3=O)c1 the results were KCNQ2 inh inactive.
Screening CC12CCC(C(=O)N3CCCc4ccccc43)(OC1=O)C2(C)C (configuration not stated) returned KCNQ2 inh inactive and KCNQ2 pot inactive.
`Cc1ccccc1Cn1nc(C)c(NC(=O)c2ccccc2)c1C` gave KCNQ2 inh inactive, KCNQ2 pot inactive, Kir21 conf inh inactive and HEK293 ctr inactive.
For CN(C)CCCN(C(=O)c1ccc(Br)s1)c1nc2cc3c(cc2s1)OCCO3 the results were KCNQ2 inh inactive, Kir21 conf inh inactive and HEK293 ctr inactive.
`Cc1nc(C(=O)Nc2ccc(Cl)cc2Cl)nn1-c1cc(OC(C)C)c(Cl)cc1Cl` gave KCNQ2 inh inactive.
Screening CCNc1nc(N)nc(Oc2ccc(OCCOc3ccc(Cl)cc3Cl)nn2)n1 returned KCNQ2 inh inactive and KCNQ2 pot inactive.
O=C(NC(=S)Nc1ccccc1F)c1ccc(Br)o1 was read as KCNQ2 inh inactive, KCNQ2 pot 16, Kir21 conf inh inactive, HEK293 ctr inactive, CHO-K1 Tl ctr 57, KCNQ1 pot spec inactive, KCNQ2 pot conf 67, Kir2-1 sel inactive and KCNQ2 W236L pot inactive.
`O=C(CCN1C(=O)c2ccccc2S1(=O)=O)Nc1ccc(C(=O)O)cc1` gave KCNQ2 inh inactive.
For CCOC(=O)CCCNC(=O)COC(=O)c1ccc(O)cc1 the results were KCNQ2 inh inactive and KCNQ2 pot inactive.
O=C(NCC(c1ccco1)N1CCc2ccccc21)c1ccccc1 (configuration not stated) was read as KCNQ2 inh inactive.
For O=C(NNC(=O)c1ccccc1OCc1ccc(F)cc1)c1ccncc1 the results were KCNQ2 inh inactive, KCNQ2 pot 6.11, Kir21 conf inh inactive, HEK293 ctr inactive, CHO-K1 Tl ctr 23.3, KCNQ1 pot spec inactive, KCNQ2 pot conf inactive and Kir2-1 sel inactive.
For Cc1ccccc1OCCSc1nnc(C)n1-c1ccccc1 the results were KCNQ2 inh inactive, Kir21 conf inh 46% and HEK293 ctr inactive.
For Clc1cccc(NCc2nnc(SCc3ccccc3)o2)c1 the results were KCNQ2 inh inactive, KCNQ2 pot 22, Kir21 conf inh inactive, HEK293 ctr inactive, CHO-K1 Tl ctr 46, KCNQ1 pot spec inactive, KCNQ2 pot conf inactive and Kir2-1 sel inactive.

High-throughput results from PubChem BioAssay.
